Data taken from PubChem BioAssay AID1159580 (chemical genetic matrix, 2015).
The whole screen tested about 5,500 compounds, of which about 2,000 (36%) were called active. Roughly 18% stayed inconclusive and do not appear here. Rule as the data show it: active = normalized growth mostly below about 0.91 (no sharp cut-off); inconclusive = no clear call, values can overlap the other calls; inactive = mostly above about 0.92. The list shows a part of the results.

Test: chemical genetic growth profiling, strain panel (AID 1159580);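 also: tested at 20 µM; growth read once vehicle control cultures reached saturation at 30 °C; 1 = growth at the plate median or of vehicle wells; lower values mean less growth of the strain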
Conditions: growth OD

Measured: normalized growth

O=C(O)[C@H](O)[C@@](O)(Cc1ccc(O)cc1)C(=O)O
inactive: S. cerevisiae deletion strains, locus YJR066W, strain TOR1, hits give low values 0.995 | S. cerevisiae deletion strains, locus YJR075W, strain HOC1, hits give low values 1.03 | S. cerevisiae deletion strains, locus YKL009W, strain mrt4, hits give low values 1.07 | S. cerevisiae deletion strains, locus YKL068W, hits give low values 1 | S. cerevisiae deletion strains, locus YKL085W, strain MDH1 (second series), hits give low values 1.02 | S. cerevisiae deletion strains, locus YKL085W, strain MDH1, hits give low values 1.02 | S. cerevisiae deletion strains, locus YKL160W, strain elf1, hits give low values 1.01 | S. cerevisiae deletion strains, locus YKL190W, strain CNB1, hits give low values 1.02 | S. cerevisiae deletion strains, locus YKR001C, strain vps1, hits give low values 1.02 | S. cerevisiae deletion strains, locus YKR026C, strain gcn3, hits give low values 1 | S. cerevisiae deletion strains, locus YKR091W, strain srl3, hits give low values 1 | S. cerevisiae deletion strains, locus YLL001W, strain dnm1, hits give low values 1.03 | S. cerevisiae deletion strains, locus YLL026W, hits give low values 1 | S. cerevisiae deletion strains, locus YLL041C, strain sdh2, hits give low values 1 | S. cerevisiae deletion strains, locus YLR027C, strain aat2, hits give low values 1.01 | S. cerevisiae deletion strains, locus YLR039C, strain RIC1, hits give low values 1.13 | S. cerevisiae deletion strains, locus YLR058C, strain SHM2, hits give low values 1.04 | S. cerevisiae deletion strains, locus YLR102C, strain apc9, hits give low values 0.994 | S. cerevisiae deletion strains, locus YLR113W, strain HOG1, hits give low values 1 | S. cerevisiae deletion strains, locus YLR221C, strain rsa3, hits give low values 1.03 | S. cerevisiae deletion strains, locus YLR258W, strain gsy2, hits give low values 1.01 | S. cerevisiae deletion strains, locus YLR262C, strain YPT6 (second series), hits give low values 1.03 | S. cerevisiae deletion strains, locus YLR268W, strain sec22, hits give low values 1.04 | S. cerevisiae deletion strains, locus YLR320W, strain mms22, hits give low values 1.03 | S. cerevisiae deletion strains, locus YLR330W, strain CHS5, hits give low values 1.02 | S. cerevisiae deletion strains, locus YLR342W, strain FKS1 (second series), hits give low values 1.09 | S. cerevisiae deletion strains, locus YLR342W, strain FKS1, hits give low values 1.01 | S. cerevisiae deletion strains, locus YLR357W, strain rsc2, hits give low values 1.01 | S. cerevisiae deletion strains, locus YLR370C, strain arc18, hits give low values 1.01 | S. cerevisiae deletion strains, locus YLR371W, strain rom2, hits give low values 1 | S. cerevisiae deletion strains, locus YLR384C, strain iki3, hits give low values 1.01 | S. cerevisiae deletion strains, locus YLR418C, strain cdc73, hits give low values 1.01 | S. cerevisiae deletion strains, locus YML016C, strain PPZ1, hits give low values 1.01 | S. cerevisiae deletion strains, locus YML032C, strain rad52, hits give low values 1.01 | S. cerevisiae deletion strains, locus YML120C, strain ndi1, hits give low values 1 | S. cerevisiae deletion strains, locus YML124C, strain tub3, hits give low values 1.01 | S. cerevisiae deletion strains, locus YMR058W, strain fet3, hits give low values 1.02 | S. cerevisiae deletion strains, locus YMR078C, strain ctf18, hits give low values 0.982 | S. cerevisiae deletion strains, locus YMR125W, strain sto1, hits give low values 1.01 | S. cerevisiae deletion strains, locus YMR129W, hits give low values 1.01 | S. cerevisiae deletion strains, locus YMR205C, strain PFK2, hits give low values 1.02 | S. cerevisiae deletion strains, locus YMR223W, strain ubp8, hits give low values 1.01 | S. cerevisiae deletion strains, locus YMR231W, strain pep5, hits give low values 0.998 | S. cerevisiae deletion strains, locus YMR263W, strain SAP30, hits give low values 1.02 | S. cerevisiae deletion strains, locus YMR307W, strain GAS1, hits give low values 1.04 | S. cerevisiae deletion strains, locus YNL067W, strain RPL9B, hits give low values 1.02 | S. cerevisiae deletion strains, locus YNL071W, strain lat1, hits give low values 1.01 | S. cerevisiae deletion strains, locus YNL153C, strain GIM3, hits give low values 1.02 | S. cerevisiae deletion strains, locus YNL183C, strain NPR1, hits give low values 1.01 | S. cerevisiae deletion strains, locus YNL209W, strain ssb2, hits give low values 1 | S. cerevisiae deletion strains, locus YNL233W, strain BNI4, hits give low values 1.04 | S. cerevisiae deletion strains, locus YNL248C, strain rpa49, hits give low values 1 | S. cerevisiae deletion strains, locus YNL250W, strain rad50, hits give low values 1.01 | S. cerevisiae deletion strains, locus YNL271C, strain bni1, hits give low values 1.01 | S. cerevisiae deletion strains, locus YNL298W, strain CLA4, hits give low values 0.987 | S. cerevisiae deletion strains, locus YNL307C, strain MCK1, hits give low values 0.987 | S. cerevisiae deletion strains, locus YNL322C, strain KRE1 (second series), hits give low values 1.01 | S. cerevisiae deletion strains, locus YNR049C, strain mso1, hits give low values 1 | S. cerevisiae deletion strains, locus YNR052C, strain pop2, hits give low values 0.995 | S. cerevisiae deletion strains, locus YOL006C, strain TOP1, hits give low values 1.25 | S. cerevisiae deletion strains, locus YOL012C, strain htz1 0.973 | S. cerevisiae deletion strains, locus YOL147C, strain pex11, hits give low values 1 | S. cerevisiae deletion strains, locus YOR001W, strain rrp6, hits give low values 0.986 | S. cerevisiae deletion strains, locus YOR061W, strain CKA2, hits give low values 1.04 | S. cerevisiae deletion strains, locus YOR069W, strain VPS5, hits give low values 1.01 | S. cerevisiae deletion strains, locus YOR070C, strain gyp1, hits give low values 1.02 | S. cerevisiae deletion strains, locus YOR080W, strain dia2, hits give low values 1.01 | S. cerevisiae deletion strains, locus YOR083W, strain WHI5, hits give low values 1.03 | S. cerevisiae deletion strains, locus YOR106W, strain vam3, hits give low values 1.01 | S. cerevisiae deletion strains, locus YOR136W, strain idh2, hits give low values 1.01 | S. cerevisiae deletion strains, locus YOR144C, strain elg1, hits give low values 1 | S. cerevisiae deletion strains, locus YOR184W, strain ser1, hits give low values 1.04 | S. cerevisiae deletion strains, locus YOR231W, strain MKK1, hits give low values 1.02 | S. cerevisiae deletion strains, locus YOR265W, strain rbl2, hits give low values 1 | S. cerevisiae deletion strains, locus YOR270C, strain vph1, hits give low values 1.05 | S. cerevisiae deletion strains, locus YOR290C, strain snf2, hits give low values 1.01 | S. cerevisiae deletion strains, locus YOR316C, strain cot1, hits give low values 1 | S. cerevisiae deletion strains, locus YPL051W, strain arl3, hits give low values 1.05 | S. cerevisiae deletion strains, locus YPL078C, strain atp4, hits give low values 1.01 | S. cerevisiae deletion strains, locus YPL106C, strain sse1, hits give low values 1.01 | S. cerevisiae deletion strains, locus YPL240C, strain hsp82, hits give low values 1.01 | S. cerevisiae deletion strains, locus YPL241C, strain CIN2, hits give low values 1.01 | S. cerevisiae deletion strains, locus YPL256C, strain CLN2, hits give low values 0.993 | S. cerevisiae deletion strains, locus YPR119W, strain clb2, hits give low values 1 | S. cerevisiae deletion strains, locus YPR141C, strain kar3, hits give low values 1 | S. cerevisiae deletion strains, locus YPR163C, strain tif3, hits give low values 0.992 | S. cerevisiae deletion strains, locus YPR167C, strain met16, hits give low values 1.01 | S. cerevisiae deletion strains, strain wtn01, hits give low values 1.02 | S. cerevisiae strains, strain wild type, hits give low values 1.03
